Consider 13 molecules from PubChem BioAssay (NCATS).

Values joined by “and” are separate entries in the source; they are usually repeats but may differ in a detail not shown here. Equal values may be shown once. Inconclusive results are not listed. A structure can be active in one record and inactive in another. Active and inactive are the calls of the source. Calls follow the shape of the dose curve; as a rule, active = well fitted curve in the direction sought with a large enough effect; inconclusive = small, poorly fitted or top-dose-only effect, or another doubt; inactive = no such curve, though single readings can be large; an effect the other way counts as inactive or inconclusive.

Assay [1] has as its target Cytochrome P450 2C19 (Homo sapiens) (UniProt P33261). Put plainly: qHTS Assay for Inhibitors and Substrates of Cytochrome P450 2C19 (AID 899). Also: % is scaled to controls: 0 for no effect and ±100 for the full control effect; nearly all actives have a fitted effect of over 60% in size. An outline of the steps: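 Human CYP2C19 (5nM) with Luciferin-H EGE at 10uM (its KM) in 50mM KPO4 was preincubated with compound for 10 min at 37C. NADPH regeneration started a 60 min 37C reaction. Luciferin was read by luminescence, normalized to 57uM ketoconazole.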

Assay [2] concerns the target Cytochrome P450 3A4 (Homo sapiens) (UniProt P08684). The experiment in a line: qHTS Assay for Inhibitors and Substrates of Cytochrome P450 3A4 (AID 884). Also: nearly all actives have a fitted effect of over 50% in size. Also: potency is read from the fitted curve at half-maximal effect. An outline of the steps:
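Luminescent readout of luciferin produced by CYP3A4 (20 nM) dealkylation of Luciferin-PPXE, 25 uM (its KM). NADPH-driven reaction ran 60 min at RT after 10 min compound preincubation; data scaled to 57 uM ketoconazole as 100% inhibition.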

Assay [3] can be described thus: qHTS assay for environmental chemicals that activate the Aryl hydrocarbon Receptor (AhR) signaling pathway (AID 651777). Also: % of control where 0% means no effect; nearly all actives have a fitted effect of over 15% in size. The following applies: 1A2-DRE human hepatoma cells, luciferase, 24 h; activation: stronger effect = higher value. In outline: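 Induction of CYP1A2 transcription through AhR is detected by luciferase in 1A2-DRE hepatoma cells. Compounds or DMSO act for 24 hr at 37 C before a 30 min One-Glo step at room temperature.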

Another assay relates to AS120. Put plainly: qHTS profiling for inhibitors of Plasmodium falciparum proliferation (AID 504749).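 Also: 0% = DMSO vehicle and full inhibition = artemisinin control; nearly all actives have a fitted effect of over 60% in size.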 The following applies: P. falciparum in erythrocytes, SYBR Green DNA, 72 h; series mostly up to 28.7 µM. An outline of the steps: (§1)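 Quantitative HTS: compounds pinned into medium, infected erythrocytes added (0.3% parasitemia, 2.5% hematocrit), 72 h culture at 37 C under 5% CO2. Saponin/Triton lysis with SYBR Green I, overnight RT, then fluorescence read.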

In the next assay the test system is CP191. Described as above. The following applies: P. falciparum in erythrocytes, SYBR Green DNA, 72 h; series mostly up to 28.7 µM. An outline of the steps:
as §1

The next assay has as its system CP215. The assay is described as above. The settings on record: P. falciparum in erythrocytes, SYBR Green DNA, 72 h; series mostly up to 28.7 µM. In outline:
as §1

The subject of a further assay is CP260. The assay is described as above. The following applies: P. falciparum in erythrocytes, SYBR Green DNA, 72 h; series mostly up to 28.7 µM. An outline of the steps:
as §1

The next assay concerns CP265. Described as above. The settings on record: P. falciparum in erythrocytes, SYBR Green DNA, 72 h; series mostly up to 12.8 µM. An outline of the steps:
as §1

The subject of another assay is CP291. Described as above. The following applies: P. falciparum in erythrocytes, SYBR Green DNA, 72 h; series mostly up to 28.7 µM. In outline:
as §1

The subject of the next assay is CP335. The assay is described as above. The following applies: P. falciparum in erythrocytes, SYBR Green DNA, 72 h; series mostly up to 12.8 µM. An outline of the steps:
as §1

The next assay has as its system DIV14. Described as above. The following applies: P. falciparum in erythrocytes, SYBR Green DNA, 72 h; series mostly up to 28.7 µM. In outline:
as §1

In the next assay the test system is DIV17. The assay is described as above. The following applies: P. falciparum in erythrocytes, SYBR Green DNA, 72 h; series mostly up to 28.7 µM. An outline of the steps:
as §1

The next assay relates to ICS. The assay is described as above. The following applies: P. falciparum in erythrocytes, SYBR Green DNA, 72 h; series mostly up to 28.7 µM. In outline:
as §1

The test system of the next assay is PAD. The assay is described as above. The following applies: P. falciparum in erythrocytes, SYBR Green DNA, 72 h; series mostly up to 28.7 µM. In outline: as §1
The next assay deals with SC27B. Described as above. The settings on record: P. falciparum in erythrocytes, SYBR Green DNA, 72 h; series mostly up to 28.7 µM. An outline of the steps: as §1
In the next assay the test system is TAB165. The assay is described as above. The following applies: P. falciparum in erythrocytes, SYBR Green DNA, 72 h; series mostly up to 28.7 µM. In outline:
as §1

In a further assay the test system is W2. The description is as above. The following applies: P. falciparum in erythrocytes, SYBR Green DNA, 72 h; series mostly up to 12.8 µM. In outline:
as §1

The target of assay [4] is Alpha-galactosidase (Coffea arabica) (UniProt Q42656). Put plainly: Counterscreen for Glucocerebrosidase Inhibitors: qHTS Assay for Coffee Bean alpha-Galactosidase at pH 5.9 (AID 998).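 Also: plate controls were uninhibited enzyme for no effect and no-enzyme basal signal for full effect.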 In outline: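 In 50 mM citric acid pH 5.9 with 0.005% Tween-20, coffee bean enzyme hydrolyses 80 uM 4-MU alpha-D-galactopyranoside over 20 min at RT. Activity is normalized to controls; AC50 comes from Hill-modelled concentration-response data.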
Alpha-galactosidase (Coffea arabica), sequence (Q42656 whole entry, looked up): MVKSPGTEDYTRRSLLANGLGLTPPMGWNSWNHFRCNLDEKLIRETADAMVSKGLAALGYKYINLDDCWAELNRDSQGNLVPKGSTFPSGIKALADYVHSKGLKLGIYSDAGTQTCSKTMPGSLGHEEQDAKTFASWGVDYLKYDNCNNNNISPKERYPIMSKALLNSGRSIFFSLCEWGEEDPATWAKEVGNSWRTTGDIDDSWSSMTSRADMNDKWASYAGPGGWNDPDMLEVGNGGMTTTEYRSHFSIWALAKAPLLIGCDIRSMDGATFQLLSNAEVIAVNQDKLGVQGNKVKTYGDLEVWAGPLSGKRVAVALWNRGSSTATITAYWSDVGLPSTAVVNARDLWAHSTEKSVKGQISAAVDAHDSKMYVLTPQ

The next assay concerns 7G8. The experiment in a line: qHTS profiling for inhibitors of Plasmodium falciparum proliferation (AID 504749).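 Also: 0% = DMSO vehicle and full inhibition = artemisinin control; nearly all actives have a fitted effect of over 60% in size.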 The following applies: P. falciparum in erythrocytes, SYBR Green DNA, 72 h; series mostly up to 12.8 µM. An outline of the steps:
as §1

Cytochrome P450 3A4 (Homo sapiens), sequence (P08684 whole entry, looked up): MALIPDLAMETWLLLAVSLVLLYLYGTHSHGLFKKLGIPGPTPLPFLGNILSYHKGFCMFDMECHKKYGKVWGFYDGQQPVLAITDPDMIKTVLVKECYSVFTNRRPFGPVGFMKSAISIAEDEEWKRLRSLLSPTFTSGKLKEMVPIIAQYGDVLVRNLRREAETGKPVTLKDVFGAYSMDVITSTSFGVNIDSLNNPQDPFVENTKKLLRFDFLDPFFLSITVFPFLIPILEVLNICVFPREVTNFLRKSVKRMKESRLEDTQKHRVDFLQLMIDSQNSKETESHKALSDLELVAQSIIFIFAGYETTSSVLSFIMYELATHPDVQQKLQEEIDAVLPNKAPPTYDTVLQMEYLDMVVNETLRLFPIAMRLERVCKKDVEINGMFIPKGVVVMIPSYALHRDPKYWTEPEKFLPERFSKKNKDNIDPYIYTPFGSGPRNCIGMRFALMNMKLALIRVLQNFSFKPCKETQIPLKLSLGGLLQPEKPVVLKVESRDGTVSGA
Cytochrome P450 2C19 (Homo sapiens), sequence (P33261 whole entry, looked up): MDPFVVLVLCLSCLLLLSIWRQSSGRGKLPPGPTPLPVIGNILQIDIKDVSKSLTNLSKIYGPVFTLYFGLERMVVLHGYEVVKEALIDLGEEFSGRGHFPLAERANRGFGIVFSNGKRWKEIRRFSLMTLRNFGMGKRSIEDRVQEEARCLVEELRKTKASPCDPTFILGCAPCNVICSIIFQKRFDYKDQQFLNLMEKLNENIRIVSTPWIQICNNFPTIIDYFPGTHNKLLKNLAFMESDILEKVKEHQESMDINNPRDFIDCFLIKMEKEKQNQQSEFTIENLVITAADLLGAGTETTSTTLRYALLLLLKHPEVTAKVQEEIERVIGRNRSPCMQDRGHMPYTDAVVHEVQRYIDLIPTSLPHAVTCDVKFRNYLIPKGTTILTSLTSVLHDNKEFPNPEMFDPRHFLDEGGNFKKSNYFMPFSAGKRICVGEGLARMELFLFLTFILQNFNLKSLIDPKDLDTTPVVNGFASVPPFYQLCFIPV

In the case of `Cc1nc2cnc(N3CCNCC3)nc2n(C)c1=O`, the Potency entry in [1] was “inactive”.

Consider `ClC1=C(Cl)C2(Cl)C3C4C=CC(C4)C3C1(Cl)C2(Cl)Cl` (stereo not given), for which the Potency in [2] was 3.16 µM (active). For the same molecule, the activation in assay [3] is 0.192% (inactive).

`CCNC[C@H](O)c1cccc(O)c1`: the Potency entry in the assay with AS120, with CP191, in the assay on CP215, with CP260, in the assay with CP265 and in the assay on CP291 was “inactive” in each case. In addition, the Potency result in the assay on CP335, in the assay on DIV14, in the assay on DIV17, in the assay with ICS, with PAD and in the assay on SC27B was “inactive” each time. Moreover, the Potency entry in the assay with TAB165 and in the assay with W2 was “inactive” throughout.

Consider `COc1ccc(OC)c([C@H](O)[C@H](C)N)c1`, for which, in assay [4], the molecule was called inactive.

As for `O=S1OCC2C(CO1)C1(Cl)C(Cl)=C(Cl)C2(Cl)C1(Cl)Cl` (stereo not given), the activation in [3] was -0.06% (inactive).

As for `CC[C@@]1(c2ccc(N)cc2)CCC(=O)NC1=O`, in assay [4], the call was inactive. Further, the Potency entry in the assay with 7G8, in the assay with AS120, with CP191, in the assay with CP215, with CP260 and in the assay with CP265 was “inactive” throughout. Further, the Potency result in the assay on CP291, with CP335, in the assay on DIV14, in the assay with DIV17, in the assay with ICS and with PAD was “inactive” throughout. Further, the Potency result in the assay on SC27B and in the assay with TAB165 was “inactive” each time.

In the case of `CC(=O)O[C@H]1CC[C@@]2(C)C(=CC[C@@H]3[C@H]2CC[C@]2(C)C(=O)CC[C@H]32)C1`, the Potency entry (in [2]; in the assay on 7G8; in the assay on AS120; with CP191; with CP215; with CP260) was “inactive” throughout. For the same molecule, the Potency result in the assay on CP265, in the assay on CP291, in the assay with CP335, in the assay on DIV14, with DIV17 and in the assay with ICS was “inactive” in each case. Besides, the Potency result with PAD, in the assay with SC27B, in the assay with TAB165 and with W2 was “inactive” in each case.

As for `C[C@H](NC(C)(C)C)C(=O)c1cccc(Cl)c1`, in assay [4], the outcome was inactive. Further, the Potency result in the assay with AS120, in the assay with CP191, in the assay on CP215, in the assay with CP260, in the assay on CP291 and with DIV14 was “inactive” in each case. Besides, the Potency entry in the assay on PAD, in the assay with SC27B and in the assay with TAB165 was “inactive” each time.

`ClC1=C(Cl)C2(Cl)C3C(Cl)C=CC3C1(Cl)C2(Cl)Cl` (stereo not given): the Potency in assay [2] was 10 µM (active). In addition, in [3], the activation is -0.719% (inactive).

On to `ClC(Cl)=C(c1ccc(Cl)cc1)c1ccc(Cl)cc1`, for which the Potency entry in [2] was “inactive and 7.94 µM (active)”. Moreover, the activation in [3] is 0.0823% (inactive) and 0.597% (inactive) and 0.112% (inactive).

As to `CCOCN(C(=O)CCl)c1c(C)cccc1CC`, in assay [2], the Potency entry is “inactive”. Moreover, the activation in [3] was -0.995% (inactive) and 0.961% (inactive).

Consider `C[N+]1([O-])[C@@H]2CC(OC(=O)[C@@H](CO)c3ccccc3)C[C@@H]1[C@H]1O[C@H]12` (stereo not given in full), for which the Potency result in the assay with 7G8, in the assay on AS120, in the assay on CP191, in the assay on CP260, with CP265 and with CP291 was “inactive” each time. Further, the Potency entry in the assay with CP335, with DIV14, with DIV17, with ICS, in the assay with PAD and with SC27B was “inactive” throughout. The Potency entry in the assay on TAB165 and in the assay on W2 was “inactive” in each case.

On to `C[C@H]1CN(C2CCC(C#N)(c3ccc(F)cc3)CC2)CC[C@@]1(C(=O)O)c1ccccc1` (stereo not given in full), for which the Potency result in the assay on 7G8, with AS120, in the assay on CP191, in the assay on CP215, in the assay with CP260 and with CP265 was “inactive” throughout. The Potency result in the assay with CP291, in the assay with CP335, in the assay on DIV14, in the assay on DIV17, in the assay with ICS and in the assay on PAD was “inactive” each time. Further, the Potency result in the assay on SC27B, in the assay with TAB165 and in the assay with W2 was “inactive” each time.
